Binding signal data for five sequences are collected here from publication PMC11006913.

Experiment in all cases: PBM; 200 nM protein, PBS
Common to all, as to settings: dsDNA, one strand shown

The target in assay [1] is T1, NKX2-6 (Homo sapiens, UniProt A6NCS4 118-204, R150C).
T1 sequence: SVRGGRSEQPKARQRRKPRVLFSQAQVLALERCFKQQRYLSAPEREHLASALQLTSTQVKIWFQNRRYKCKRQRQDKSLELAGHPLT

Assay [2] concerns the target T2, NKX2-6 (Homo sapiens, UniProt A6NCS4 118-204, F151L).
T2 sequence: T1 sequence with C33R, F34L

Assay [3] addresses NKX3-2 (Homo sapiens, UniProt P78367 192-278, P234S).
Assay [4] deals with NKX3-2 (Homo sapiens, UniProt P78367 192-278).
Chain of NKX3-2 (Homo sapiens, UniProt P78367 192-278) (P78367 192-278): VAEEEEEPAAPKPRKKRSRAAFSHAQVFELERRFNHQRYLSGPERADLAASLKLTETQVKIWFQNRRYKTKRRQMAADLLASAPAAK

Numbering of substitutions follows the chain as printed.

Chain of NKX3-2 (Homo sapiens, UniProt P78367 192-278, P234S) (P78367 192-278 P234S): as the sequence (P78367 192-278) above, with P43S counted along it

On to GACGCCGC, for which the binding signal in the assay with NKX2-6 [1] is 9.27 upbm affinity estimate (log intensity, higher = more binding, comparable within an allelic series).
With AGCCTGGG, in the assay with NKX2-6 [2], the binding signal is 9.24 upbm affinity estimate (log intensity, higher = more binding, comparable within an allelic series).
With GACTCGGC, in the assay with NKX2-6 [2], the binding signal was 9.23 upbm affinity estimate (log intensity, higher = more binding, comparable within an allelic series).
On to GACTGGCC, for which the binding signal was 10.5 upbm affinity estimate (log intensity, higher = more binding, comparable within an allelic series) in the assay with NKX3-2 [3] and 10.5 upbm affinity estimate (log intensity, higher = more binding, comparable within an allelic series) with NKX3-2 [4].
In the case of CGGGCTAG, in the assay with NKX2-6 [1], the binding signal is 9.48 upbm affinity estimate (log intensity, higher = more binding, comparable within an allelic series).
